Data reported in PubChem BioAssay (Tox21).
Results filed as inconclusive are left out. Activity calls are given as the source filed them. Unless noted, calls come from the whole dose curve; as a rule, active = well fitted curve in the direction sought with a large enough effect in the repeat runs; inconclusive = weak or mixed curves; inactive = no such curve, though single readings can be large; an effect the other way counts as inactive or inconclusive.

Assays:
[1] = qHTS RealTime-Glo MT Cell Viability Assay in HEK293 cells - 0 hour (AID 1224880); note: top concentration of the series differs between compounds; nearly all actives have a fitted effect of over 45% in size
Method in brief: (§1)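 600 cells/well were plated with the nonlytic NanoLuc/prosubstrate reagent, pre-incubated 5 h, then given 23 nL of compound in DMSO. Incubation at 37 C for 40 h, with luminescence from viable-cell-reduced substrate read repeatedly from 0 h.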

[2] = A CellTox Green Cytotoxicity Assay to monitor cytotoxicity in HEK293 cells - 32 hour (AID 1224881); note: nearly all actives have a fitted effect of over 40% in size
Method in brief: (§2)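 HEK293 cells, 600/well, were preincubated 5 hours and then exposed to compounds at 37 C for up to 40 hours. A cell-impermeant cyanine dye staining dead-cell DNA was read by fluorescence at 0, 8, 16, 24, 32 and 40 h time points.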

[3] = A CellTox Green Cytotoxicity Assay to monitor cytotoxicity in HepG2 cells - 0 hour (AID 1224882); note: nearly all actives have a fitted effect of over 35% in size
Method in brief: (§3)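 HepG2 cells, 600/well, preincubated 5 h with CellTox Green dye, then exposed to Tox21 compounds in DMSO at 37 C for up to 40 h. Dead-cell DNA fluorescence read at the indicated time point.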

[4] = A CellTox Green Cytotoxicity Assay to monitor cytotoxicity in HepG2 cells - 32 hour (AID 1224883); note: nearly all actives have a fitted effect of over 50% in size
Method in brief: as §3

[5] = A CellTox Green Cytotoxicity Assay to monitor cytotoxicity in HEK293 cells - 8 hour (AID 1224884); note: nearly all actives have a fitted effect of over 35% in size
Method in brief: as §2

[6] = qHTS RealTime-Glo MT Cell Viability Assay in HepG2 cells - 16 hour (AID 1224885); note: nearly all actives have a fitted effect of over 50% in size
Method in brief: (§4)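 Cell number in HepG2 cultures estimated from NanoLuc luminescence generated by metabolic reduction of a prosubstrate by living cells. The homogeneous, nonlytic format allowed repeated reads at 0, 8, 16, 24, 32 and 40 h of compound exposure.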

[7] = qHTS RealTime-Glo MT Cell Viability Assay in HEK293 cells - 8 hour (AID 1224887); note: top concentration of the series differs between compounds; nearly all actives have a fitted effect of over 50% in size
Method in brief: as §1

[8] = A CellTox Green Cytotoxicity Assay to monitor cytotoxicity in HEK293 cells - 16 hour (AID 1224888); note: nearly all actives have a fitted effect of over 35% in size
Method in brief: as §2

[9] = qHTS RealTime-Glo MT Cell Viability Assay in HepG2 cells - 0 hour (AID 1224889); note: nearly all actives have a fitted effect of over 50% in size
Method in brief: as §4

[10] = A CellTox Green Cytotoxicity Assay to monitor cytotoxicity in HepG2 cells - 8 hour (AID 1224890); note: nearly all actives have a fitted effect of over 45% in size
Method in brief: as §3

[11] = qHTS assay to identify small molecule antagonists of the estrogen receptor alpha (ER-alpha) signaling pathway using the BG1 cell line in the presence of 0.1 nM 17-beta-estradiol - cell viability counter screen (AID 1259241); note: nearly all actives have a fitted effect of over 40% in size
Method in brief: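 CellTiter-Fluor read (30 min, 37C) on ER-alpha/ERE-luc VM7Luc4E2 cells; 22 hr compound treatment; agonist 0.1 nM E2 final; same-well multiplex.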

[12] = qHTS assay to identify small molecule antagonists of the androgen receptor (AR) signaling pathway using the MDA cell line in the presence of 0.5 nM R1881 - cell viability counter screen (AID 1259242); note: nearly all actives have a fitted effect of over 45% in size
Method in brief: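 MDA-kb2 cells (MMTV-luciferase, AR/GR responsive) were treated with compounds plus 0.5 nM R1881 (final) for 16 hr at 37C, 0% CO2. Viability was then read in the same wells as live-cell protease fluorescence (CellTiter-Fluor, 30 min).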

[13] = molecular target: Androgen receptor (Homo sapiens) (UniProt P10275); experiment: qHTS assay to identify small molecule antagonists of the androgen receptor (AR) signaling pathway using the MDA cell line in the presence of 0.5 nM R1881 (AID 1259243); note: nearly all actives have a fitted effect of over 50% in size
Chain of Androgen receptor (Homo sapiens) (P10275 whole entry, looked up): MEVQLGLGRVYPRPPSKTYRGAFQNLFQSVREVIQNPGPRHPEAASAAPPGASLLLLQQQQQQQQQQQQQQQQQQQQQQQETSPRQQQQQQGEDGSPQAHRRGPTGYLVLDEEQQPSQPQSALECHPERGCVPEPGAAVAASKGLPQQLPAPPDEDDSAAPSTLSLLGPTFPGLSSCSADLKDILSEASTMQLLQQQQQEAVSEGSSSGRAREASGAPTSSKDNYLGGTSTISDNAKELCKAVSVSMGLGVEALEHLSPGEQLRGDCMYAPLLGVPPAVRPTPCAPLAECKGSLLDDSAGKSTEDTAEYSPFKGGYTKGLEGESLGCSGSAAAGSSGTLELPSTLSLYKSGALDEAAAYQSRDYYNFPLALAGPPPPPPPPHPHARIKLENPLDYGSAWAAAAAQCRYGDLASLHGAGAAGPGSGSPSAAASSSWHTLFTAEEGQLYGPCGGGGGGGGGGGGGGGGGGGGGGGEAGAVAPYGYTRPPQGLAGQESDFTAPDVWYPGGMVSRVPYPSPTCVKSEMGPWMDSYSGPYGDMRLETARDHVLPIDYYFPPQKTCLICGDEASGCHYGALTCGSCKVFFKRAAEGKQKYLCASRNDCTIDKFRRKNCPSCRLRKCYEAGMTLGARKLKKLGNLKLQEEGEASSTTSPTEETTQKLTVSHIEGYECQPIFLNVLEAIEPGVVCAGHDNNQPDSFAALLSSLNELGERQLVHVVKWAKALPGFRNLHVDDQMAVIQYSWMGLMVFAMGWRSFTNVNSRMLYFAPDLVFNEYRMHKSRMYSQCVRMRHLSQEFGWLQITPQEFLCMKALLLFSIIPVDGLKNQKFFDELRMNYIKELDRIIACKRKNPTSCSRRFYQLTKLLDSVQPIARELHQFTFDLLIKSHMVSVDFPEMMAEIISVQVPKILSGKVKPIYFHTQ
Method in brief: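 MDA-kb2 cells (MMTV-luciferase, responsive to AR and GR) at 3,000/well, rested 5 h at 37C, 0% CO2, then given compounds plus 0.5 nM R1881 (final) for 16 hr. Luciferase read with ONE-Glo after 30 min at room temperature.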

[14] = molecular target: Estrogen receptor (Homo sapiens) (UniProt P03372); experiment: qHTS assay to identify small molecule antagonists of the estrogen receptor alpha (ER-alpha) signaling pathway using the BG1 cell line in the presence of 0.1 nM 17-beta-estradiol (AID 1259244); note: nearly all actives have a fitted effect of over 50% in size
Chain of Estrogen receptor (Homo sapiens) (P03372 whole entry, looked up): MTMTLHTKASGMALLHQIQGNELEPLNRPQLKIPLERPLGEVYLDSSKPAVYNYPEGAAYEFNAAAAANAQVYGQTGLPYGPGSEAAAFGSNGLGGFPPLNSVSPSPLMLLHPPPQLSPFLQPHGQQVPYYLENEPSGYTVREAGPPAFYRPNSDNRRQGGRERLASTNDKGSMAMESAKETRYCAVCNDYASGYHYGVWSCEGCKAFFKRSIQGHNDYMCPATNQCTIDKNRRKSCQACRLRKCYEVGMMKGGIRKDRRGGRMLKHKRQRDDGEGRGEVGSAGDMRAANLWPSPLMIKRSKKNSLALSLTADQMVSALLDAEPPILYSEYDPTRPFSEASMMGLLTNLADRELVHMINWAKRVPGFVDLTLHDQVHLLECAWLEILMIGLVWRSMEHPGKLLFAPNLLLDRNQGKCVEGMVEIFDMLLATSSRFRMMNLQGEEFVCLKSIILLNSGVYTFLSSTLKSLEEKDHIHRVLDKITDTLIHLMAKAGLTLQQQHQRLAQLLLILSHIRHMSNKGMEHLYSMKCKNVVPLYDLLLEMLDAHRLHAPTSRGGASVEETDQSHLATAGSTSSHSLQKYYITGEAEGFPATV
Method in brief: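 VM7Luc4E2 cells (endogenous full-length ER-alpha, 4×ERE-luciferase), kept 5 days in phenol red-free, charcoal-stripped FBS medium; 4,000 cells/well. Compounds added with 0.1 nM (final) 17beta-estradiol, 22 hr at 37C; luminescence read with ONE-Glo after 30 min.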

[15] = qHTS assay to identify small molecule HDAC inhibitors (AID 1259364); note: top concentration of the series differs between compounds; nearly all actives have a fitted effect of over 45% in size
Method in brief: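 Wild-type HCT-116 cells, plated overnight at 37 C, exposed to compounds 2 hr at 37 C; luminogenic HDAC-Glo substrate then added 30 min at room temperature. Luminescence reports relative endogenous class I/II HDAC activity.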

[16] = qHTS assay to identify small molecule HDAC inhibitors - cell viability counter screen (AID 1259365)
Method in brief: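 To flag cytotoxic hits, 1,500 wild-type HCT-116 cells per well, plated the day before, receive test compounds for 2hr at 37 C before CellTiter-Glo reagent and a luminescence read.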

[17] = qHTS assay to identify small molecule agonists of the sonic hedgehog signaling (Shh) pathway - cell viability counter screen (AID 1259366); note: nearly all actives have a fitted effect of over 50% in size
Method in brief: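 Fluorescence from CellTiter-Fluor reports live cells in this counter screen. NIH/3T3-derived Gli1-Luc reporter cells receive test compounds for 24hr at 37C; reagent goes in at 23hr.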

[18] = qHTS assay to identify small molecule antagonists of the sonic hedgehog signaling (Shh) pathway - cell viability counter screen (AID 1259367); note: nearly all actives have a fitted effect of over 55% in size
Method in brief: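 Cells: 3T3 Gli1-Luc, 2,000/well, 4 hr pre-incubation. Compounds in DMSO, then conditioned medium. Incubation 24 hr, 37C, 5% CO2. CellTiter-Fluor at 23 hr, 1 hr, fluorescence.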

[19] = qHTS assay to identify small molecule phospholipidosis (PLD) inducers (AID 1259344; active = well fitted curve in the direction sought with a large enough effect; an effect the other way counts as inactive or inconclusive)
Method in brief: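 Phospholipidosis is scored by imaging LipidTOX-stained pits in HepG2 cells exposed to compound for 24 h at 37 C; pit counts and integrated intensities per well and per cell serve as outputs.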

Measured: Potency

CCC(CC)(CNC(=O)CCCO)c1cccc(OC)c1
not listed: [19]
inactive: all other assays above

N#CN=C1SCCN1Cc1ccc(Cl)nc1
not listed: [13] | [14] | [16] | [19]
inactive: all other assays above

CN1COCN(Cc2cnc(Cl)s2)/C1=N\[N+](=O)[O-]
not listed: [11] | [13] | [14] | [19]
inactive: all other assays above

CC(C)(C)NC[C@H](O)c1ccc(O)cc1Cl
not listed: [11] | [13] | [14]
inactive: all other assays above

CC(=NC#N)N(C)Cc1ccc(Cl)nc1
not listed: [11] | [13] | [14] | [16] | [19]
inactive: all other assays above

NNC(N)=O
not listed: [13] | [19]
inactive: all other assays above

C[C@]12C=CC(=O)C=C1CC[C@@H]1[C@@H]2CC[C@@]2(C)[C@H]1CC[C@]2(C)O
not listed: [13] | [16]
inactive: all other assays above

COc1cccc(C=O)c1
not listed: [13] | [16] | [19]
inactive: all other assays above
